In PubChem BioAssay (Tox21) one finds Potency and activity, negative = inhibition data, which are given here for 32 compounds.

Several values for one entry are separate records, joined by “and”; a condition that tells them apart may be missing. Equal entries are not always repeated. Values without a mark were called inactive. Records with an inconclusive call do not appear. Activity calls are given as the source filed them. Unless noted, calls follow the shape of the dose curve; as a rule, active = well fitted curve in the direction sought with a large enough effect in the repeat runs; inconclusive = weak or mixed curves; inactive = no such curve, though single readings can be large; an effect the other way counts as inactive or inconclusive.

Test [1] is described as follows: Human pregnane X receptor (PXR) small molecule agonists, qHTS cell viability counter screen (AID 1346977). Also: nearly all actives have a fitted effect of over 50% in size. Also: potency is read from the fitted curve at half-maximal effect. An outline of the steps: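 In each well, the PXR reporter HepG2 line was checked for viability: CellTiter-Fluor reagent added 23hr post-dosing, fluorescence read after 1hr incubation at 37C.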
For orientation: qHTS replaces the single test concentration by a dilution series.

Test [2] can be described thus: Caspase-3/7 induction in HepG2 cells by small molecules, qHTS assay (AID 1346978). Also: nearly all actives have a fitted effect of over 15% in size. Also: potency is read from the fitted curve at half-maximal effect. An outline of the steps: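 Caspase-3/7 induction was measured by Caspase-Glo 3/7 luminescence (30 min, room temperature) after a 17 hr compound exposure of wild-type HepG2 cells seeded at 2,000 per well and pre-incubated 5 hr.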
Test [3] is described as follows: Caspase-3/7 induction in CHO-K1 cells by small molecules, qHTS cell viability counter screen (AID 1346979). Also: nearly all actives have a fitted effect of over 35% in size. Also: potency is read from the fitted curve at half-maximal effect. An outline of the steps: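 Following a 5hr settling period, CHO-K1 cells at 1,500 per well received DMSO-dissolved compounds. Cell viability was quantified 16hr later by CellTiter-Fluor fluorescence, measured after 1hr with reagent at 37C.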
Test [4] can be described thus: Caspase-3/7 induction in CHO-K1 cells by small molecules, qHTS assay (AID 1346980). Also: nearly all actives have a fitted effect of over 15% in size. Also: potency is read from the fitted curve at half-maximal effect. An outline of the steps:
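Luminescent Caspase-Glo 3/7 read (30min, room temperature) quantified apoptosis induction. Cells were wild-type CHO-K1, treated with compound for 17hr at 37 C and 5% CO2.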

Test [5] concerns the target Nuclear receptor subfamily 1 group I member 2 (Homo sapiens) (UniProt O75469). Nature of the test: Human pregnane X receptor (PXR) small molecule agonists, qHTS assay (AID 1346982). Also: nearly all actives have a fitted effect of over 35% in size. Also: potency is read from the fitted curve at half-maximal effect. An outline of the steps: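 Reporter HepG2 cells expressing PXR-Luc are cultured in charcoal-stripped FBS (5%), treated with compounds for 24 hr at 37 C, and assayed by ONE-Glo luminescence after 30 min at room temperature.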

The target in test [6] is Acetylcholinesterase (Homo sapiens) (UniProt P22303). Nature of the test: Acetylcholinesterase (AChE) small molecule antagonists: colormetric cell-based qHTS assay (AID 1347395; calls by dose curve; also: % is scaled to controls: 0 for no effect and ±100 for the full control effect; nearly all actives have a fitted effect of over 30% in size). In outline:
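After overnight attachment at 37 C, SH-SY5Y cells get 30 min compound exposure; detection cocktail (acetylthiocholine, DTNB) then incubates 90 min at 37 C, and absorbance reflects AChE-generated thiocholine.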

Test [7] in a line: Caspase-3/7 induction in HepG2 cells by small molecules, qHTS cell viability counter screen (AID 1346981). Also: potency is read from the fitted curve at half-maximal effect; nearly all actives have a fitted effect of over 30% in size. An outline of the steps:
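In this quantitative HTS counter screen, compounds delivered in DMSO were left on unmodified HepG2 cells for 16 hr at 37 C. Viability was then determined fluorometrically with CellTiter-Fluor, in parallel with caspase-3/7 induction in the same wells.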

Sequence of Nuclear receptor subfamily 1 group I member 2 (Homo sapiens) (O75469 whole entry, looked up): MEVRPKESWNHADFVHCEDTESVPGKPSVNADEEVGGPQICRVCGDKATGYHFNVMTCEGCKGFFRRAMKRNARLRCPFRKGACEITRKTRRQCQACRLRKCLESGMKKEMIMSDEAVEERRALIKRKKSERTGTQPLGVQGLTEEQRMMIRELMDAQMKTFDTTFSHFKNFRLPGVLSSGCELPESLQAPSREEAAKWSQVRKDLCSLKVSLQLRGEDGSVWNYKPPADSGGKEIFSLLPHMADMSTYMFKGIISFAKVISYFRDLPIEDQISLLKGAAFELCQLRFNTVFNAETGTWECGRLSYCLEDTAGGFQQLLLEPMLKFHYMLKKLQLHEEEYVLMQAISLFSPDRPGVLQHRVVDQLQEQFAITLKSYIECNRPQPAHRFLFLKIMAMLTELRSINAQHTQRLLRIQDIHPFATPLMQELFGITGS
Sequence of Acetylcholinesterase (Homo sapiens) (P22303 whole entry, looked up): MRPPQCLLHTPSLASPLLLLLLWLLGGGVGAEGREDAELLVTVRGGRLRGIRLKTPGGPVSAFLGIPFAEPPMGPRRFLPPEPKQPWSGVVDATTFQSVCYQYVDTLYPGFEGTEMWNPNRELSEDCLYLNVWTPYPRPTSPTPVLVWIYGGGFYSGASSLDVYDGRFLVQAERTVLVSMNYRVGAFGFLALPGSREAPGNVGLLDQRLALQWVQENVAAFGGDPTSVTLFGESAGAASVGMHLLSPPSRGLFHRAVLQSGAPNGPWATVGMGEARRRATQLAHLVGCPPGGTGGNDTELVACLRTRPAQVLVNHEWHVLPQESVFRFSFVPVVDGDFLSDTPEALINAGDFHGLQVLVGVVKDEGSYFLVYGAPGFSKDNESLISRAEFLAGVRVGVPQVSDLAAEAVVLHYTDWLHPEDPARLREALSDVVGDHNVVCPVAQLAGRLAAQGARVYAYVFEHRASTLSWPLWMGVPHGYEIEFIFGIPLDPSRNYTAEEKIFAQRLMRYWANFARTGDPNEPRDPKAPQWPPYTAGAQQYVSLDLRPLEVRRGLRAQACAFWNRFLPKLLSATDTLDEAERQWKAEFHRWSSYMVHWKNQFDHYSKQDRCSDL

In the case of `O=C(O)c1cc[c]([Hg][Cl])cc1`, the Potency in test [1] was 68.6 µM (active); in test [3], 24.3 µM (active); in test [5], 21.7 µM (active). The Potency entry in test [2], in test [4] and in test [6] was “inactive” each time.

On to `CN(C)S(=O)(=O)N(SC(F)(Cl)Cl)c1ccccc1`, for which the Potency is 24.3 µM (active) in test [1] and 7.7 µM (active) in test [3]. The Potency entry in test [2], in test [4], in test [5] and in test [6] was “inactive” throughout.

As to `c1ccc(Nc2ccc3ccccc3c2)cc1`, the Potency result in test [1], in test [2], in test [4] and in test [6] was “inactive” in each case. Besides, the Potency in test [3] is 54.5 µM (active); in test [5], 30.5 µM (active) and 21.7 µM (active).

With `O=S(=O)(c1ccc(Cl)cc1)c1ccc(Cl)cc1`, the Potency entry in test [1], in test [2], in test [4] and in test [6] was “inactive” throughout. For the same compound, the Potency was 41.1 µM (active) in test [3] and 22 µM (active) in test [5].

Turning to `CC(C)(C)C(O)C(Oc1ccc(-c2ccccc2)cc1)n1cncn1` (stereo not given), the Potency in test [1] is 61.1 µM (active); in test [3], 61.1 µM (active); in test [5], 19.3 µM (active). Further, the Potency entry in test [2], in test [4] and in test [6] was “inactive” throughout.

As to `Clc1ccc(C(Cl)(Cl)Cl)c(Cl)c1`, the Potency result in test [1], in test [2], in test [3], in test [4], in test [5] and in test [6] was “inactive” throughout.

On to `CCOCn1c(-c2ccc(Cl)cc2)c(C#N)c(Br)c1C(F)(F)F`, for which the figures for the Potency in test [1], in test [3] and in test [5] were 0.864 µM (active), 2.73 µM (active) and 1.37 µM (active), respectively. Also, the Potency result in test [2], in test [4] and in test [6] was “inactive” in each case.

Take `CCCN(CC)CC1COC2(CCC(C(C)(C)C)CC2)O1` (stereo not given): the Potency entry in test [1], in test [2], in test [3], in test [4], in test [5] and in test [6] was “inactive” each time.

On to `COc1ccc(OC)c(C=O)c1`, for which the Potency entry in test [1], in test [2], in test [3], in test [4], in test [5] and in test [6] was “inactive” in each case.

`BrCBr`: the Potency entry in test [1], in test [2], in test [3], in test [4], in test [5] and in test [6] was “inactive” each time.

On to `CCc1ccccc1C`, for which the Potency result in test [1], in test [2], in test [3], in test [4], in test [5] and in test [6] was “inactive” in each case.

As for `S=C=Nc1cccc2ccccc12`, the Potency is 53.9 µM (active) in test [1], 60.5 µM (active) in test [3] and 10.8 µM (active) in test [5]. For the same compound, the Potency result in test [2], in test [4] and in test [6] was “inactive” throughout.

In the case of `O=CC(Br)(Br)Br`, the Potency in test [1] was 43.1 µM (active); in test [3], 19.3 µM (active); in test [7], 54.3 µM (active). Besides, the Potency result in test [2], in test [4] and in test [6] was “inactive” in each case.

`NNC(=O)c1ccccc1`: the Potency entry in test [1], in test [2], in test [3], in test [4] and in test [6] was “inactive” throughout. In test [5], the Potency was 31.5 µM (active).

On to `CCCCOP(=O)(CCCC)OCCCC`, for which the Potency result in test [1], in test [2], in test [3], in test [4], in test [5] and in test [6] was “inactive” in each case.

Take `C=CCOC(N)=O`: the Potency result in test [1], in test [2], in test [3], in test [4], in test [5] and in test [6] was “inactive” throughout.

As for `c1ccc2c(c1)OCC(C1=NCCN1)O2` (stereo not given), the Potency is 26.6 µM (active) in test [1], 23.7 µM (active) in test [3] and 11.9 µM (active) in test [5]. The Potency entry in test [2], in test [4] and in test [6] was “inactive” in each case.

`Clc1ccc(-c2ccccc2)cc1`: the Potency entry in test [1], in test [2], in test [3], in test [4], in test [5] and in test [6] was “inactive” in each case.

For `O=[N+]([O-])c1cc(C(F)(F)F)c(Cl)c([N+](=O)[O-])c1Cl`, the Potency in test [1] was 27.3 µM (active); in test [2], 21.7 µM (active); in test [3] it was 8.63 µM (active); in test [4] it was 1.93 µM (active); in test [7] it was 61.1 µM (active). Also, the Potency result in test [6] is “inactive”.

Take `CC1(C)CN=C(NN=C(/C=C/c2ccc(C(F)(F)F)cc2)/C=C/c2ccc(C(F)(F)F)cc2)NC1`: the Potency in test [1] is 12.2 µM (active); in test [2], 12.2 µM (active); in test [3], 8.63 µM (active); in test [7], 19.3 µM (active). In addition, the Potency result in test [4] and in test [6] was “inactive” in each case.

As for `CCN`, the Potency result in test [1], in test [2], in test [3], in test [4], in test [5] and in test [6] was “inactive” in each case.

In the case of `CC(C)(C)c1ccc(CSc2cnn(C(C)(C)C)c(=O)c2Cl)cc1`, the Potency in test [1] is 0.122 µM (active); in test [3] it was 0.0172 µM (active). Also, the Potency entry in test [2], in test [4], in test [5] and in test [6] was “inactive” in each case.

Take `CC(C)(C)c1cc([N+](=O)[O-])cc(C(C)(C)C)c1O`: the Potency in test [1] is 5.45 µM (active); in test [3], 7.7 µM (active); in test [5], 5.45 µM (active). In addition, the Potency result in test [2], in test [4] and in test [6] was “inactive” in each case.

Take `FC(Cl)(Cl)Cl`: the Potency result in test [1], in test [2], in test [3], in test [4], in test [5] and in test [6] was “inactive” each time.

For `CCCCCCCCCCCCCCC(Br)C(=O)O` (stereo not given), the Potency entry in test [1], in test [2], in test [3], in test [4], in test [5] and in test [6] was “inactive” each time.

As for `CCC(C)c1cc([N+](=O)[O-])cc([N+](=O)[O-])c1OC(=O)C=C(C)C` (stereo not given), the values for the Potency in test [1], in test [3] and in test [5] were 27.3 µM (active), 43.3 µM (active) and 61.1 µM (active), respectively. Also, the Potency result in test [2], in test [4] and in test [6] was “inactive” throughout.

As for `Cc1cc(C(F)(C(F)(F)F)C(F)(F)F)ccc1NC(=O)c1cccc(I)c1C(=O)NC(C)(C)CS(C)(=O)=O`, the Potency result in test [1], in test [2], in test [3], in test [4] and in test [6] was “inactive” throughout. In test [5], the Potency is 13.8 µM (active).

For `[Cl][Sb]([Cl])[Cl]`, the Potency result in test [1], in test [2], in test [4] and in test [6] was “inactive” in each case. Also, the Potency in test [3] was 54.5 µM (active); in test [5], 27.3 µM (active).

On to `Cc1ccc(C(=O)Cl)cc1`, for which the Potency entry in test [1], in test [2], in test [3], in test [4], in test [5] and in test [6] was “inactive” in each case.

For the compound `CCC(C)c1cc(C(C)(C)C)cc(-n2nc3ccccc3n2)c1O` (stereo not given), the Potency result in test [1], in test [2], in test [3], in test [4], in test [5] and in test [6] was “inactive” each time.

As for `C[C@@H](Oc1ccc(Cl)cc1Cl)C(=O)O`, the Potency entry in test [1], in test [2], in test [4], in test [5] and in test [6] was “inactive” throughout.

Take `[Cl][Sn]([c]1ccccc1)([c]1ccccc1)[c]1ccccc1`: the Potency was 1.03 µM (active) in test [1], 1.46 µM (active) in test [2], 0.326 µM (active) in test [3] and 0.326 µM (active) in test [4]. The activity, negative = inhibition in test [6] was 1.75% [at 23.6 µM].
